Shiga toxin inh – Shiga toxin inhibition; Vero cells, Shiga toxin protein synthesis inhibition reporter; inhibition, % at 38.7 µM; actives 9.2% (n = 290,000); AID 2315; in the data active means inhibition mostly above about 28%, no sharp cut-off; inactive means mostly below about 43%; further: 0% is about no effect
Cycloheximide cs – counter-screen hit for Shiga toxin inhibitors, cycloheximide; cell reporter, cycloheximide protein synthesis inhibition counterscreen; max response, %; actives 12% (n = 300,000); in the data active means max response mostly above about 13%, no sharp cut-off; inactive means mostly below about 14%; further: read at 38.3 µM for the half of the compounds with a filed dose; 0% is about no effect
Pf growth 96h – inhibits malaria parasite growth, 96 h; AID 504834; Potency, µM (doses to about 28.7 µM), inactives show top-dose activity change, negative = inhibition, hits mostly inhibitors; P. falciparum luciferase reporter growth, 96 h; actives 6.9% (n = 320,000); further: potency means the concentration at half of the fitted maximal effect; on the % scale 0 is the no-effect control and ±100 the full control effect
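Infected RBCs, 2% Hct / 0.05% parasitemia final; luciferase-reporter P. falciparum; cpd 96 h, 37 C, 5% CO2; luciferase detection reagent; luminescence.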
NS1 function inh – inhibitors of influenza NS1 protein function; AID 2326; Potency, µM (series often up to 46.1 µM), inactives show top-dose activity, positive = more growth; actives 0.4% (n = 270,000); calls by dose curve; further: potency means the concentration at half of the fitted maximal effect; actives are rising curves; nearly all actives have a fitted effect of over 50% in size
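Compounds were scored for reversing the slow growth caused by influenza A NS1 in S. cerevisiae, measured by optical density at 600 nm. Assay medium contained 2% galactose at pH 6.0; NS1-free yeast of the same strain were the positive control.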
Giardia FBPA inh – blocks Giardia fructose-bisphosphate aldolase activity; A8B2U2; purified Giardia FBPA; actives 0.71% (n = 290,000); Potency, µM (top dose mostly 59.6 µM), inactives show at the top dose activity, negative = inhibition, actives largely listed as inhibitors; further: potency means the concentration at half of the fitted maximal effect; on the % scale 0 is the no-effect control and ±100 the full control effect; nearly all actives have a fitted effect of over 55% in size
Target sequence (A8B2U2 whole entry, looked up): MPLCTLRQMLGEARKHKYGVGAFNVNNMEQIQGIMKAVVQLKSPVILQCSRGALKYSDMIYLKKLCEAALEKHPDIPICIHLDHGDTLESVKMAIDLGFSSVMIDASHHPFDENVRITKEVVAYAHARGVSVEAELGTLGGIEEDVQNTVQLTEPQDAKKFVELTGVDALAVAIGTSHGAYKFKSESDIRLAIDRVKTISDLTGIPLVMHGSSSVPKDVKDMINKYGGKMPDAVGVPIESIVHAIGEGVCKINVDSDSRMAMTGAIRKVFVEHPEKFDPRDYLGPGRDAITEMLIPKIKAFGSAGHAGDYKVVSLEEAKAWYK
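40 nM FBPA preincubated 10 min at RT with compound (up to 57.5 uM final), then substrate plus GAPDH/TPI/NAD/arsenate coupling and diaphorase/resazurin added. Fluorescence read after 20 min at RT, 525/598 nm.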
Pf growth 48h – inhibits P. falciparum growth in the first generation, 48 h; P. falciparum luciferase growth in erythrocytes, 48 h; Potency, µM (titrated, usually from 28.7 µM), inactives show at the highest dose activity change, negative = inhibition, most hits filed as inhibitors; actives 5.9% (n = 310,000); AID 504832; further: potency means the concentration at half of the fitted maximal effect; on the % scale 0 is the no-effect control and ±100 the full control effect
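Here the parasites carry a stable luciferase gene and grow inside erythrocytes in Albumax-based RPMI medium with compound for one erythrocytic cycle. Activity is scored as loss of luminescent signal.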
* = called active by the depositor; ? = inconclusive; · = no result shown; [ ] = another dose, or the depositor's remark. Shown are actives, neighbours in structure and some others; about 21% of the full set was active somewhere. Unless noted, the call rests on the fitted dose curve; in most records, active means well fitted curve in the direction sought with a large enough effect; inconclusive means small, poorly fitted or top-dose-only effect, or another doubt; inactive means no such curve, though single readings can be large; an effect the other way counts as inactive or inconclusive.

SMILES | Shiga toxin inh | Cycloheximide cs | Pf growth 96h | NS1 function inh | Giardia FBPA inh | Pf growth 48h
COC(=O)c1cc(NS(=O)(=O)c2ccc(N3CCOCC3)c(N)c2)cc(C(=O)OC)c1 | 5 | -3 | 4.1µM* | ? | -20% | ?
CCCCN1C(N)=NC[C@@H]1Cc1ccc(O)cc1 | 2 | -1 | 4.1µM* | 7% | 3% | 10µM*
CC(=O)NCC(=O)N(C)C(C(=O)Nc1ccc(C(C)C)cc1)c1ccccc1 (centres undefined) | 3 | 6 | -18% | -3% | 2% | 3%
O=[N+]([O-])c1cc(N=Nc2ccc3ccccc3c2)ccc1O | · | 13* | 77% | 3% | 11% | 150%
CN1CCN(c2ncc3nc(-c4cccc(C#N)c4)c(=O)n(CCc4ccccc4)c3n2)CC1 | · | · | · | · | 4% | ·
CC(=O)c1ccc(Nc2cc(C)nc3c(C)cccc23)cc1 | 0 | 0 | 49% | -13% | -1% | ?
CN(C)CCN(C(=O)c1ccc(N2C(=O)CCC2=O)cc1)c1nc2cc3c(cc2s1)OCO3 | 30 | 15 | 16% | · | -11% | 10%
Cc1ccc(-c2nc(CN(C)C3CCOC3)c(C)o2)s1 (centres undefined) | 47 | 25* | 19% | 0% | 5% | 25%
CCN(CC)S(=O)(=O)c1cc(OC)c(Cl)cc1Cl | -2 | 28* | -18% | -89% | 5% | ·
COc1ccc(C2=NOC(C(=O)Nc3ccc4c(c3)OCO4)C2)cc1OC (centres undefined) | 89* | 28* | -7% | · | -29% | -22%
COc1ccc2[nH]cc(CCNc3nc(-c4c(C)noc4C)nc4ccccc34)c2c1 | · | · | · | · | -20% | ·
O=C(COc1ccc(S(=O)(=O)N2CCCC2)cc1Cl)NCc1cccnc1 | -13 | 1 | ? | 17% | · | -14%
COCCC(=O)N1CCC(Oc2ccc(C(=O)NCCc3ccccn3)cc2)CC1 | -3 | 2 | 26% | -5% | 9% | 0%
C(=Nc1cccc2c(N=Cc3ccco3)cccc12)c1ccco1 | 47* | 17 | -23% | · | ? | 2%
COc1ccc(OC)c(C(c2nnnn2CCC(C)C)N2CCN(C(=O)c3ccco3)CC2)c1 (centres undefined) | 20 | -7 | -19% | -5% | 2% | ?
O=C(c1cc2cc(Br)ccc2o1)N1CCN(c2ccccc2)CC1 | 78* | 51* | 6% | 2% | · | 67%
CC(=O)N/C(=C\c1ccccc1)C(=O)OCC(=O)Nc1cc(S(=O)(=O)N(C)C)ccc1Cl | · | · | -1% | · | · | 27%
C[C@@H]1CN(C(=O)c2nc3ccc(Cl)cn3c2CNCC[C@@H]2C[C@@H]3C=C[C@H]2C3)C[C@H](C)O1 | -6 | 1 | ? | 5% | 7% | 8.3µM*
CN=C1S/C(=C\c2ccc(OCC(=O)OC)c(OC)c2)C(=O)N1C | · | 13* | 25% | -33% | 14% | -3%
c1ccc(B2OC[C@@H]3OB(c4ccccc4)O[C@H]([C@@H]4COB(c5ccccc5)O4)[C@@H]3O2)cc1 | · | · | · | 5% | · | ·
CCOc1ccc(NC(=O)[C@@H]2CCC(=O)N2C2OC(=O)c3ccccc32)cc1 (some centres undefined) | 9 | 1 | -24% | -24% | -2% | 39%
COc1ccc(-c2c(C#N)c(N)nc3c2CCCCCC3)cc1OC | -6 | 11 | -20% | 6% | 2% | ·
Cc1nn(C)c(C)c1C1Nc2ccccc2C(=O)N1O (centres undefined) | 42 | 16* | 31% | -7% | -22% | 28%
CCC(C)N1C(=O)S/C(=C/c2ccc(N3CCOCC3)cc2C)C1=O (centres undefined) | 87* | 56* | 42% | 19% | 1% | 43%
O=C(/C=C/c1ccc[nH]1)c1ccccc1 | 68* | 37* | 90% | · | -11% | 102%
SMILES | Shiga toxin inh | Cycloheximide cs | Pf growth 96h | NS1 function inh | Giardia FBPA inh | Pf growth 48h
Cc1cccc(Nc2nc(N)c([N+](=O)[O-])c(N3CCC(C)CC3)n2)c1 | -3 | -5 | ? | 9% | 2% | ?
Cc1ccc(NCC(=O)N/N=C/c2cc3ccccc3nc2Cl)cc1 | 21 | 12 | 40% | 16% | -2% | ?
CCC(CO)NC(=O)c1cccc(S(=O)(=O)N2c3ccccc3CC2C)c1 (centres undefined) | -7 | -6 | ? | -4% | 0% | ?
O=C(O)Cc1ccc(S(=O)(=O)Nc2ccccc2C(=O)O)cc1 | -4 | -3 | 8% | · | 10% | 15%
Cc1cccc(-c2cnn(-c3ccccc3)c2N)c1 | 101* | 44* | 200% | -34% | -5% | 126%
O=C(Nc1ccccc1)c1cnc2n(c1=O)CCS2 | 47 | 15 | 141% | -30% | 3% | 94%
COc1cccc(CNC(=O)CN2C(=O)COc3ccc(S(=O)(=O)N4CCCCC4)cc32)c1 | 11 | -2 | ? | 2% | · | -30%
C/C(=N/NC(=O)c1ccccn1)c1c[nH]c2ccccc12 | 92* | 56* | 114% | 3% | -14% | 128%
COc1ccc(-n2cc(-c3ccccc3)c3c(NN4CCOCC4)ncnc32)cc1 | -26 | -6 | 13% | · | 8% | -24%
O=C(NNC(=S)Nc1ccc(Cl)cc1)c1cccs1 | 100* | 38* | -1% | -4% | 18% | 78%
Cc1ccnc(Nc2nc(-c3ccc(F)cc3)cs2)c1 | 100* | 50* | ? | -25% | -7% | 0%
COc1ccccc1NS(=O)(=O)c1ccc(N/N=C(\C)C(C)C)c([N+](=O)[O-])c1 | -13 | -6 | ? | 4% | 0% | 8.3µM*
Cc1ccc(S(=O)(=O)N(C(=O)c2ccncc2)c2ccc(OC(=O)c3ccncc3)c3ccccc23)c(C)c1 | -10 | -6 | 9.3µM* | 0% | ? | ·
C[C@H](NC(=O)c1nc[nH]c1C(=O)N[C@@H](CCCCN)C(=O)OC(C)(C)C)C(=O)OC(C)(C)C | · | · | 54% | · | · | ?
CC(C)CN1C(=O)c2ccc(C(=O)Nc3ccccc3C(=O)O)cc2C1=O | 71* | 55* | -15% | -4% | 0% | 5%
CC1C(=O)N(Cc2ccc([N+](=O)[O-])cc2)c2ccccc2N1C(=O)c1c(F)cccc1F (centres undefined) | -7 | -3 | ? | 2% | 6% | 9.3µM*
COC(=O)[C@H](Cc1ccccc1)[C@@H](C)OS(N)(=O)=O | -4 | -2 | 2% | -3% | 1% | 7%
COc1cc2c3nnc(-c4ccccc4)c-3cn(Cc3ccccc3F)c2cc1OC | -18 | 11 | ? | · | 0% | ?
CCOC(=O)/C(C#N)=C/c1cccc(F)c1 | -3 | -7 | ? | · | ? | 0%
O=S(=O)(c1ccccc1)C1(C2CC(c3ccccc3)=NO2)CC(O)C1 (centres undefined) | 15 | 12* | ? | 2% | -10% | 35%
CCC(C)c1ccc(-c2cc(C(=O)OCC(=O)Nc3cc(C)on3)c3ccccc3n2)cc1 (centres undefined) | 24 | 12 | 144% | 4% | 2% | ·

High-throughput results as filed in PubChem.
